Assay results published in PubChem BioAssay (NCATS).
Inconclusive results are not listed. Unmarked numbers belong to inactive results. Calls of active or inactive are those of the source. Calls come from the whole dose curve; as a rule, active = well fitted cell-killing curve with a large enough effect; inconclusive = small, poorly fitted or top-dose-only effect; inactive = no such curve, though single readings can be large or run the other way.

test: qHTS of pediatric cancer cell lines to identify multiple opportunities for drug repurposing: Primary screen for SJ-GBM2 cells (AID 1347091); details: SJ-GBM2 viability, CellTiter-Glo luminescence, 48 h; series mostly up to 46 µM; activity change, negative = cytotoxic: at the top concentration;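 for activity change, negative = cytotoxic: plate controls were DMSO neutral control for no effect and bortezomib for full effect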
Method in brief: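 Eight- or eleven-point concentration series, 48 h treatment at 37 degrees C in growth media; readout CellTiter-Glo luminescence. Potency and efficacy were taken from the concentration-response curves.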
Potency is the fitted concentration of half-maximal effect.

Question: With `CCN(CC)C(=O)[C@@H]1C=C2c3cccc4[nH]cc(c34)C[C@H]2N(C)C1` as the molecule, how does the “activity change, negative = cytotoxic” value read?
Answer: Its value is 7.03% [at 155 µM].

Question: For `C[C@]12CCC(=O)C=C1CC[C@@H]1[C@H]3CC[C@](C)(O)[C@@]3(C)CC[C@@H]12`, which Potency is on record?
Answer: The Potency was 49 µM (active).

Question: For `C[C@]12CC[C@H]3[C@@H](CC[C@@]45O[C@H]4C(O)=C(C#N)C[C@]35C)[C@H]1CC[C@H]2O`, which “activity change, negative = cytotoxic” value is on record?
Answer: Its value is -14.6%.

Question: For `CC(Cc1ccccc1)N(C)Cc1ccco1` (stereo not drawn), which “activity change, negative = cytotoxic” value is on record?
Answer: The value was 12%.

Question: With `CCCCCCCCCC(=O)O[C@H]1CC[C@H]2[C@@H]3CCC4=CC(=O)CC[C@@H]4[C@H]3CC[C@]12C` as the molecule, how does the “activity change, negative = cytotoxic” value read?
Answer: Its value is 3.22%.

Question: Which Potency does the source give for `C[C@](O)(CS(=O)(=O)c1ccc(F)cc1)C(=O)Nc1ccc(C#N)c(C(F)(F)F)c1` here?
Answer: The Potency was 3.72 µM (active).

test: qHTS of pediatric cancer cell lines to identify multiple opportunities for drug repurposing: Primary screen for A673 cells (AID 1347092); details: A673 Ewing sarcoma viability, CellTiter-Glo ATP luminescence, 48 h; series mostly up to 46 µM; activity change, negative = cytotoxic: at the top concentration; note: nearly all actives have a fitted effect of over 45% in size; for activity change, negative = cytotoxic: % is set by controls: 0 for no effect and ±100 for the full control effect
Method in brief: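 48 h compound exposure, A673, 500-1,000 cells/well, 37 degrees C/5% CO2. MIPE: 11-point, 0.78 nM-46 µM; NPC: 8-point, 0.59 nM-46 µM (final). Readout CellTiter-Glo luminescence after 15 min RT.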

Question: For `CCN(CC)C(=O)[C@@H]1C=C2c3cccc4[nH]cc(c34)C[C@H]2N(C)C1`, which Potency is on record?
Answer: Its Potency is 56.6 µM (active).

Question: For `C[C@]12Cc3cn[nH]c3C[C@@H]1CC[C@@H]1[C@@H]2CC[C@@]2(C)[C@H]1CC[C@]2(C)O`, which “activity change, negative = cytotoxic” value is on record?
Answer: Its value is -10.3%.

Question: Which Potency does the source give for `C[C@]12CC[C@H]3[C@@H](CC[C@@]45O[C@H]4C(O)=C(C#N)C[C@]35C)[C@H]1CC[C@H]2O` here?
Answer: Its Potency is 18.7 µM (active).

Question: With `CC(Cc1ccccc1)N(C)Cc1ccco1` (stereo not drawn) as the molecule, how does the “activity change, negative = cytotoxic” value read?
Answer: The value was 1.15%.

Question: Which Potency does the source give for `COc1cccc2c1C(=O)c1c(O)c3c(c(O)c1C2=O)C[C@@](O)(C(=O)CO)CC3OC1CC(N2CCOC(OC)C2)C(O)C(C)O1` (stereo partly drawn) here?
Answer: The Potency was 0.0266 µM (active).

Question: Which “activity change, negative = cytotoxic” value does the source give for `CCCCCCCCCC(=O)O[C@H]1CC[C@H]2[C@@H]3CCC4=CC(=O)CC[C@@H]4[C@H]3CC[C@]12C` here?
Answer: Its value is 7.54%.

Question: For `C[C@](O)(CS(=O)(=O)c1ccc(F)cc1)C(=O)Nc1ccc(C#N)c(C(F)(F)F)c1`, which Potency is on record?
Answer: Its Potency is 2.96 µM (active).
